Here are results for 34 compounds from PubChem BioAssay (NCATS).

Each structure is given as a SMILES string. Results filed as inconclusive are left out. Where a call stands in place of a potency, no number is given. Activity calls are given as the source filed them. Unless noted, calls come from the whole dose curve.

Test [1] in a line: Primary qHTS for Vero E6 cytotoxicity: counterscreen for inhibitors of SARS-S pseudo-typed particle cell entry (AID 1479150). Note: potency is the fitted concentration of half-maximal effect. A general note: Quantitative high-throughput screening tests each substance at several concentrations.
The nature of test [2]: Cytotoxicity counterscreen for inhibitors of SARS-CoV-2 cell entry (AID 1645845). Note: nearly all actives have a fitted effect of over 50% in size. Conditions: outcome: dose series up to 57.1 µM unless noted. The procedure, abridged:
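ATP-content luminescence (ATPLite 1step, 15 min RT) read after 48 h compound exposure of Expi293F cells stably expressing human ACE2; normalized to cells-only wells and media-only wells.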
(In general: Counterscreens check selectivity or assay interference.)

The nature of test [3]: Primary qHTS to identify inhibitors of SARS-CoV-2 cell entry (AID 1645846). Note: nearly all actives have a fitted effect of over 45% in size. Note: potency is the fitted concentration of half-maximal effect. Conditions: activity change, negative = inhibition: at 57.1 µM (top of the series) unless noted. In outline:
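Data are normalized to wells receiving SARS-CoV-2-S pseudoparticles and those given bald particles. Entry signal was luciferase luminescence in stable hACE2 Expi293F cells, 48 hr post-infection, after 1 hr compound pretreatment.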

Test [4] is described as follows: Primary qHTS for inhibitors of La Crosse Virus (LACV) - induced cell death in SH-SY5Y cells (AID 1508616; active = well fitted curve in the direction sought with a large enough effect; an effect the other way counts as inactive or inconclusive;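 note: top concentration of the series differs between compounds; higher means more rescue of cells from virus-induced death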). The procedure, abridged: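 SH-SY5Y, 6000 cells/well; cpd via pin tool in DMSO; LACV 0.01 MOI; 6 d 37C 5% CO2; ATPLite, 5 min RT; luminescence normalized to ±virus DMSO controls.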
The target in test [5] is Calcium and integrin-binding protein 1 (Homo sapiens) (UniProt Q99828). As to the kind of experiment: Validation qHTS for Identification of Calcium Integrin Binding protein 1 (CIB1) Competitor (AID 1508618; active = well fitted curve in the direction sought with a large enough effect; an effect the other way counts as inactive or inconclusive). In outline:
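Fluorescence polarization with 1 uM CIB1-GST and 100 nM FITC-alphaIIb peptide in HEPES pH 7.4, NaCl, 5 mM CaCl2, Tween20. Compounds at up to 114 uM final, preincubated with protein 15 min; read after 15 min more at RT.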

Test [6] can be described thus: Primary qHTS for small molecule stabilizers of the endoplasmic reticulum resident proteome: Secreted ER Calcium Modulated Protein (SERCaMP) assay (AID 1508630; active = well fitted curve in the direction sought with a large enough effect; an effect the other way counts as inactive or inconclusive). In outline: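 The SH-SY5Y reporter protocol was run at 3 concentrations up to 38.3 uM (primary) or 11 concentrations (follow-up): 16 h compound, 100 nM thapsigargin for 4 h, then extracellular luciferase luminescence.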

In test [7] the target is Cytochrome P450 2D6 (Homo sapiens) (UniProt P10635). As to the kind of experiment: Cytochrome P450 family 2 subfamily D member 6 (CYP2D6) small molecule antagonists: luciferase biochemical (cell-free) qHTS assay (AID 1645840; active = well fitted curve in the direction sought with a large enough effect in the repeat runs; an effect the other way counts as inactive or inconclusive; note: nearly all actives have a fitted effect of over 55% in size). In outline:
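P450-Glo CYP2D6 system: proluciferin substrate converted by enzyme to luciferin, read by luminescence proportional to activity. Enzyme-substrate mix with compound 10 min at room temperature, then NADPH regeneration 1 h before detection reagent.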

Test [8] deals with Cytochrome P450 2C9 (Homo sapiens) (UniProt P11712). The test is described as follows: Cytochrome P450 family 2 subfamily C member 9 (CYP2C9) small molecule antagonists: luciferase biochemical (cell-free) qHTS assay (AID 1645842; active = well fitted curve in the direction sought with a large enough effect in the repeat runs; an effect the other way counts as inactive or inconclusive; note: nearly all actives have a fitted effect of over 55% in size; note: potency is the fitted concentration of half-maximal effect). The procedure, abridged: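 P450-Glo CYP2C9 system: proluciferin substrate with enzyme in mix containing 0.4% BSA, 10 min at room temperature, then NADPH regeneration solution added and incubated 1 h at 37C. Detection reagent stopped reaction; luminescence read after 20 min as RLU.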

The nature of test [9]: Confirmatory qHTS to identify inhibitors of SARS-CoV-2 cell entry (AID 1645844). Note: potency is the fitted concentration of half-maximal effect; nearly all actives have a fitted effect of over 45% in size. Conditions: SARS-CoV-2 pseudotyped particle cell entry, luciferase. In outline:
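Luminescence entry read-out after 48 h: spike-pseudotyped MLV particles (Wuhan-Hu-1, 19-aa C-terminal truncation) added to compound-pretreated (1 h) HEK293-ACE2 cells; Data were normalised to bald PP and spike PP wells.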

Test [10] in a line: VSVG counterscreen qHTS to identify inhibitors of SARS-CoV-2 cell entry (AID 1645847). Note: potency is the fitted concentration of half-maximal effect; nearly all actives have a fitted effect of over 65% in size. Conditions: VSV-G pseudotyped particle entry, luciferase. The procedure, abridged:
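Counterscreen using VSV-G (not spike) pseudotyped MLV particles on ACE2-expressing Expi293F cells after 1 h compound preincubation; infection ran 48 h at 37 °C. Data normalized to VSV-G PP and bald-PP wells.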

A short description of test [11]: Confirmatory qHTS for VERO E6 Cytotoxicity Assay: Counterscreen for SARS-CoV-2 CPE Assay (AID 1508605). Note: nearly all actives have a fitted effect of over 60% in size.
Test [12] is described as follows: Confirmatory qHTS for activators (rescue) of SARS-CoV-2 Cytopathic Effect (CPE) (AID 1508606). Note: nearly all actives have a fitted effect of over 70% in size.
In test [13] the target is Calcium and integrin-binding protein 1 (Homo sapiens) (UniProt Q99828). The test is described as follows: Primary qHTS for Identification of Calcium Integrin Binding Protein 1 (CIB1) Competitor (AID 1508620; active = well fitted curve in the direction sought with a large enough effect; an effect the other way counts as inactive or inconclusive;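 note: GST tagged CIB1 binding a fluorescein labelled alphaIIb integrin peptide tracer; top concentration of the series differs between compounds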). In outline: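 CIB1-GST (1 uM final) and compound incubated 15 min at room temperature before adding FITC-alphaIIb peptide tracer (100 nM final). Competition for binding read by fluorescence polarization (ex 480, em 540) after another 15 min at room temperature.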

The nature of test [14]: Primary qHTS for inhibitors of nuclear receptor binding SET domain protein 2 (NSD2) in an isogenic RCH-ACV NSD2 p.E1099K mutant (9B) (AID 1645876; active = well fitted curve in the direction sought with a large enough effect; an effect the other way counts as inactive or inconclusive; note: nearly all actives have a fitted effect of over 70% in size).

Sequence of Cytochrome P450 2D6 (Homo sapiens) (P10635 whole entry, looked up): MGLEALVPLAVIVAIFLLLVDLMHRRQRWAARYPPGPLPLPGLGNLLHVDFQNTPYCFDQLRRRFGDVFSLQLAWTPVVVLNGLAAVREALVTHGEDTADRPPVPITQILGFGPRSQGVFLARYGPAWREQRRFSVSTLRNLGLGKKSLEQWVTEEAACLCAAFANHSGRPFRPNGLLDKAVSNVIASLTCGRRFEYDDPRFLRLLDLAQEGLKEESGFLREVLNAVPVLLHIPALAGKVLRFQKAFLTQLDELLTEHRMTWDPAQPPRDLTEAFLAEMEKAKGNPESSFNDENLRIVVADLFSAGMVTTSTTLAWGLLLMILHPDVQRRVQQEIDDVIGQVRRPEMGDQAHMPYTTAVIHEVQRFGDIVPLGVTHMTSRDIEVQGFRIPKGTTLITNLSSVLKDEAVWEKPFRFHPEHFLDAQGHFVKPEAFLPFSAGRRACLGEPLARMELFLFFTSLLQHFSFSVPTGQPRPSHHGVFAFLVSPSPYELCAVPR
Sequence of Cytochrome P450 2C9 (Homo sapiens) (P11712 whole entry, looked up): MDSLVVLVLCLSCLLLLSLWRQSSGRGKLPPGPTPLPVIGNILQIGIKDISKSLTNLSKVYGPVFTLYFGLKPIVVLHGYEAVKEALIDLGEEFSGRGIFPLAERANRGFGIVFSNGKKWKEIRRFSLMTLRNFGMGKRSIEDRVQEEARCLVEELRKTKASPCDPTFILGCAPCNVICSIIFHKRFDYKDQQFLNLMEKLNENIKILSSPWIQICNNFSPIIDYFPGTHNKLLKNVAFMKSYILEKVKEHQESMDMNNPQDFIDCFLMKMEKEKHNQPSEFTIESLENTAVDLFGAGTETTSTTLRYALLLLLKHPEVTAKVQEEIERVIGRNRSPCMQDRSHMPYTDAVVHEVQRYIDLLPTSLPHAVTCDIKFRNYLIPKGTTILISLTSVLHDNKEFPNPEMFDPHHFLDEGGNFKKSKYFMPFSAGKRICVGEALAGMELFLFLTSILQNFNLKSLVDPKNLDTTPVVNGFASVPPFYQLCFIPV
Sequence of Calcium and integrin-binding protein 1 (Homo sapiens) (Q99828 whole entry, looked up): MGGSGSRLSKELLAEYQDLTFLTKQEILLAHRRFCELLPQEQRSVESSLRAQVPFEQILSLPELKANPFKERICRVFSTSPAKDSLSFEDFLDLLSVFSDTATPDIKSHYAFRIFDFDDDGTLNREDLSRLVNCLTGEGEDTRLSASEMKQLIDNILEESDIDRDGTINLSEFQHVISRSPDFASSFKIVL

For the compound `O=C(C[C@@H]1NCCC[C@H]1O)Cn1cnc2cc(Br)c(Cl)cc2c1=O`, the Potency entry in [1] was “inactive”. Moreover, the call in test [2] was inactive.

Take `CCC1(C)CC(=O)NC(=O)C1`: in test [1], the Potency entry is “inactive”. The outcome in test [2] was “inactive [at 114 µM]”. In addition, the activity change, negative = inhibition in test [3] was -21.5% [at 114 µM].

Turning to `COc1ccc(OC)c(C(O)C(C)N)c1` (stereo not drawn), the Potency result in test [1], in test [4], in [5], in test [7] and in test [8] was “inactive” in each case. The result in test [6] and in test [2] was inactive.

For the compound `CC[C@H](C)[C@H]1O[C@]2(C=C[C@@H]1C)C[C@@H]1C[C@@H](C/C=C(\C)[C@@H](O[C@H]3C[C@H](OC)[C@@H](O[C@H]4C[C@H](OC)[C@@H](O)[C@H](C)O4)[C@H](C)O3)[C@@H](C)/C=C/C=C3\CO[C@@H]4[C@H](O)C(C)=C[C@@H](C(=O)O1)[C@]34O)O2`, the Potency result in [1] is “inactive”. In addition, the results for the Potency in test [9], in [3] and in test [10] were 21.5 µM (active), 10 µM (active) and 12.1 µM (active), respectively.

Consider `C[C@]12CC[C@H](OS(=O)(=O)O)CC1=CC[C@@H]1[C@@H]2CC[C@]2(C)C(=O)CC[C@@H]12`, for which the Potency result in [1] is “inactive”. Moreover, the compound was called inactive in [2]. The activity change, negative = inhibition in [3] was -5.13%.

With `O=c1[nH]cc(N(CCCl)CCCl)c(=O)[nH]1`, the Potency entry in test [1] was “inactive”. Also, the compound was called inactive in test [2]. Moreover, the activity change, negative = inhibition in test [3] is -21% [at 114 µM].

For the compound `FC(F)OC(F)(F)C(F)Cl` (stereo not drawn), in test [1], the Potency result was “inactive”. Besides, the call in test [2] was inactive.

For the compound `O=[N+]([O-])C(Br)(CO)CO`, the Potency entry in test [1], in test [7] and in test [3] was “inactive” throughout. Also, the Potency in test [8] is 6.74 µM (active). Further, the outcome in test [2] was inactive.

Regarding `CC[C@H]1CN2CC[C@H]1C[C@@H]2[C@@H](O)c1ccnc2ccc(OC)cc12`, the Potency result in test [1], in test [13] and in test [14] was “inactive” in each case. Besides, the compound was called inactive in test [11], in [12] and in test [2].

On to `CCNCC(O)c1cccc(O)c1` (stereo not drawn), for which the Potency entry in test [1], in test [7] and in test [8] was “inactive” throughout. In test [2], the compound was classed as inactive. Moreover, in [3], the activity change, negative = inhibition is -13.6%.

`COc1cc2c(cc1OC)[C@@]13CCN4CC5=CCO[C@H]6CC(=O)N2[C@H]1[C@H]6[C@H]5C[C@H]43`: the Potency entry in [1], in test [13] and in test [14] was “inactive” each time. For the same compound, the result in test [2] was inactive. Further, the activity change, negative = inhibition in [3] is -18.2%.

In the case of `CC1CCC(C(C)C)C(OC(=O)c2ccccc2N)C1` (stereo not drawn), the Potency entry in test [1] and in test [7] was “inactive” in each case. For the same compound, the Potency in test [8] is 2.68 µM (active). The compound was classed as inactive in test [2]. The activity change, negative = inhibition in [3] is -3.33%.

With `O=[N+]([O-])c1cc(I)c(O)c(I)c1`, the Potency result in [1] and in test [7] was “inactive” each time. The result in [2] was inactive.

For `CCN(CC)C(=O)N[C@H]1C[C@@H]2c3cccc4[nH]cc(c34)C[C@H]2N(C)C1`, in test [1], the Potency entry is “inactive”. Moreover, the compound was classed as inactive in test [2].

Consider `NCC(O)c1cccc(O)c1` (stereo not drawn), for which the Potency result in test [1], in test [7] and in test [8] was “inactive” each time. Further, the result in test [2] was inactive. Moreover, the activity change, negative = inhibition in [3] is -19.3%.

`C[C@@H](CO)NC(=O)[C@@H]1C=C2c3cccc4[nH]cc(c34)C[C@H]2N(C)C1`: the Potency result in test [1] is “inactive”. In addition, the compound was classed as inactive in test [2].

As for `O=C(NCNC(=O)NC1C(=O)NC(=O)N1CO)NC1C(=O)NC(=O)N1CO` (stereo not drawn), the Potency result in [1] and in [3] was “inactive” in each case. Moreover, the compound was classed as inactive in [2].

`ClC1C(Cl)C(Cl)C(Cl)C(Cl)C1Cl` (stereo not drawn): the Potency entry in test [1], in [7], in test [8] and in test [3] was “inactive” throughout. For the same compound, the compound was called inactive in test [2].

Turning to `C[C@]12CCC(=O)C=C1C=C[C@@H]1[C@@H]2CC[C@@]2(C)[C@H]1CC[C@@]2(O)CCC(=O)O`, the Potency result in test [1] was “inactive”. The call in test [2] was inactive.

For `O=C1C[C@@H]2OCC=C3CN4CC[C@]56c7ccccc7N1[C@H]5[C@H]2[C@H]3C[C@H]46`, the Potency result in [1], in test [13] and in test [14] was “inactive” each time. Moreover, the compound was classed as inactive in test [2].

For `O=C/C=C/c1ccccc1`, the Potency entry in test [1] was “inactive”. In addition, the call in test [2] was inactive. Moreover, the activity change, negative = inhibition in test [3] was -22.2%.

In the case of `CC(N)Cc1ccc(O)cc1` (stereo not drawn), the Potency entry in [1] was “inactive”. For the same compound, the compound was called inactive in test [2].

Turning to `COC([CH2][Hg])CNC(=O)c1ccccc1OCC(=O)O` (stereo not drawn), in [1], the Potency was 3.55 µM (active).

For `CCNC1(c2cccs2)CCCCC1=O` (stereo not drawn), the Potency result in test [1] was “inactive”. Also, the result in [2] was inactive.

Take `CCC1(CC)C(=O)NC(=O)N(C)C1=O`: in test [1], the Potency result was “inactive”. Besides, the result in test [2] was inactive.

In the case of `O=C(O)C(Cl)(Cl)Cl`, in [1], the Potency entry was “inactive”. The result in test [2] was inactive. Moreover, the activity change, negative = inhibition in test [3] is -27.9%.

For `CC[N+](C)(CC)CCOC(=O)C(O)(c1ccccc1)c1ccccc1`, the Potency result in test [1] is “inactive”. In test [2], the outcome was inactive. Further, the activity change, negative = inhibition in test [3] is -7.01%.

Turning to `CCC(=O)O[C@@](Cc1ccccc1)(c1ccccc1)[C@@H](C)CN(C)C`, the Potency entry in test [1] was “inactive”. Besides, the call in [2] was inactive.

Turning to `C=CC[C@]1(O)CC[C@H]2[C@@H]3CCC4=CCCC[C@@H]4[C@H]3CC[C@@]21C`, the Potency entry in test [1] was “inactive”. The compound was called inactive in [2].

Take `CCOc1ccc2c3c1O[C@H]1[C@@H](O)C=C[C@H]4[C@@H](C2)N(C)CC[C@@]341`: the Potency result in [1] was “inactive”. For the same compound, the call in test [2] was inactive.

As for `CCCC(=O)OC(C(Cl)(Cl)Cl)P(=O)(OC)OC` (stereo not drawn), the Potency result in [1] is “inactive”. The outcome in test [2] is “inactive [at 114 µM]”.

With `CC(=O)O[C@H]1CC[C@H]2[C@@H]3CCC4=CC(=O)CCC4=C3C=C[C@]12C`, the Potency result in [1] was “inactive”. Further, in test [2], the outcome was inactive. Besides, the activity change, negative = inhibition in test [3] was -33.2%.

Take `CC(C)(O)[C@@H]1[C@H]2OC(=O)[C@@H]1[C@]1(O)C[C@H]3O[C@]34C(=O)O[C@H]2[C@]14C`: in test [1], the Potency result is “inactive”. Besides, in test [2], the call was inactive.

As for `Oc1ccc2c3c1O[C@H]1[C@@H](O)CC[C@@]4(O)[C@@H](C2)N(CC2CCC2)CC[C@]314`, the Potency result in [1] was “inactive”. Besides, in test [2], the result was inactive. For the same compound, the activity change, negative = inhibition in test [3] came to 1.55%.
